# Data taken from PubChem BioAssay AID686978 (National Center for Advancing Translational Sciences (NCATS), 2013).
# In all, about 420,000 compounds went through this assay and about 64,000 (15%) were called active. Another 27% or so got no clear call; they are omitted. The call rests on the fitted dose curve; in most records, active means well fitted inhibition curve with a large enough effect; inconclusive means small, poorly fitted or top-dose-only effect; inactive means flat fitted curve, though single readings scatter. A selection follows. A call without a number means that no potency is given here.
# Assay: qHTS for Inhibitors of human tyrosyl-DNA phosphodiesterase 1 (TDP1): qHTS in cells in absence of CPT; further: nearly all actives have a fitted effect of over 55% in size
# Details: DT40 Tdp1-/- hTDP1 cells, no CPT, ATP luminescence, 48 h; activity change, negative = growth inhibition: at 46.2 µM (top of the series)
# How it was run: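 Growth kinetics read by CellTiter-Glo luminescence after ≥48 hr at 37 °C. Cells: DT40 Tdp1-/- stably carrying human TDP1, 400 per well, compound exposure in the absence of CPT (DMSO vehicle).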
# Potency means the concentration at half of the fitted maximal effect.
row,SMILES,Potency
1,COc1cc(/C=N/Nc2ccc(C)cc2)cc(Br)c1O,inactive
2,COc1cc2nnn(-c3ccncc3)c2cc1OC,inactive
3,COc1cccc(NC(=O)C2(C)CCN2Cc2ccccc2Cl)c1 (centres undefined),25.9 µM (active)
4,Cc1cc(C)n(C(=O)c2ccc(C)c(S(=O)(=O)N3CCOCC3)c2)n1,inactive
5,Cc1ccc(N(C(=O)C(F)(F)F)C(C(=O)NC2CCCCC2)c2ccncc2)cc1C (centres undefined),18.4 µM (active)
6,OC(c1ccccc1)c1nccn1Cc1ccccc1 (centres undefined),inactive
7,CC1CN(Cc2ccco2)C(=S)N(c2ccccc2)C1=O (centres undefined),inactive
8,C#CCOCCOCCOCCNc1nc(N2CCN(C(=O)CCCCCCCCCCNC(=O)[C@H]([C@@H](C)CC)n3cc(CCCCN=C(N)N)nn3)CC2)nc(N2CCN(C(=O)CCCCCCCCCCNC(=O)[C@H](CO)n3cc(CCCSC)nn3)CC2)n1,8.2 µM (active)
9,CCOc1ccc(-n2c(SCC(N)=O)nnc2-c2ccco2)cc1,inactive
10,O=C(NCc1ccccc1Cl)c1csc([C@@H]2O[C@H](CO)[C@@H](O)[C@H]2O)n1,inactive
11,Cc1cccc(C(=O)NCCCN2CCCC2=O)c1,inactive
12,Cn1c(=NC(=O)c2ccc3c(c2)OCCO3)sc2cc(S(C)(=O)=O)ccc21,inactive
13,Cc1noc(NS(=O)(=O)c2ccc(NC(=O)C34CCC(CC3)C4)cc2)c1C,inactive
14,O=C(CNC(=O)c1n[nH]c2ccccc12)Nc1cc(Cl)ccc1Cl,inactive
15,Cc1nc(N2CCOCC2)c2c(C(=O)NCc3cccc(Cl)c3)c(C)oc2n1,inactive
16,C/C(CC(=O)NCc1ccc(Cl)cc1)=N\NC(=O)COc1ccc(C)cc1Br,3.26 µM (active)
17,CC1=NN(C(=O)c2ccccc2Br)C(O)(c2cccnc2)C1 (centres undefined),inactive
18,O=C1NC(c2cccc(Cl)c2)Nc2ccccc21 (centres undefined),16.4 µM (active)
19,Clc1ccc(-c2cc(COc3ccccc3)no2)cc1Cl,inactive
20,CS(=O)(=O)N1CCC2(CC1)CN(Cc1cc(C(F)(F)F)cc(C(F)(F)F)c1)C2,inactive
21,C=CCc1ccc(OCC(O)CN2CCN(Cc3ccccc3)CC2)c(OC)c1 (centres undefined),inactive
22,O=C(NCCCN1CCOCC1)c1cc(-c2cccc(O)c2)on1,inactive

row,SMILES,Potency
1,COc1ccc(NC(=O)C2CCCN(S(=O)(=O)c3c(C)[nH]c(=O)[nH]c3=O)C2)c(OC)c1 (centres undefined),inactive
2,CC(C)NC(=O)N1CCC2(CC1)CCN(C(=O)c1cccn1C)CC2,inactive
3,CSCCC(NS(=O)(=O)c1ccc2c(c1)oc(=O)n2C)C(=O)NCc1ccccc1 (centres undefined),inactive
4,O=c1c(CCc2ccccc2)nc2cnc(N3CCNCC3)nc2n1Cc1cccs1,inactive
5,CCC1SC(CC)C(=O)N(CC(=O)NC2CCCCC2)C1=O (centres undefined),inactive
6,CCC1CCCCN1CCCNC(=O)Cn1nc(-c2ccccc2)ccc1=O (centres undefined),0.0103 µM (active)
7,CCCNC(=O)c1ccc(N2CCC3(CC2)CC(c2cccc(Br)c2)=NO3)c(NC(=O)c2ccco2)c1,6.51 µM (active)
8,COc1ccc(/C=C/c2c(-c3cccc(C)c3)oc3ccc(-c4ccc5c(c4)OCO5)cc23)cc1,inactive
9,C=CCn1c(SCC(=O)CC(=O)OCC)nc2cc(C(=O)N3CCC(C(N)=O)CC3)ccc2c1=O,inactive
10,O=C(O)c1ccc(F)c(S(=O)(=O)Nc2ccccc2)c1,inactive
11,O=C(Nc1c(Br)cc2c(c1Br)Cc1ccccc1-2)C(F)(F)F,inactive
12,CC(=O)c1ccccc1NC(=O)C1CC(=O)N(c2ccc3c(c2)OCCO3)C1 (centres undefined),inactive
13,COc1cccc(N2CCN(C(=O)CCCCCn3c(=O)[nH]c4ccccc4c3=O)CC2)c1,20.6 µM (active)
14,O=C(O)CN1c2cccc3cccc(c23)S1(=O)=O,inactive
15,Cc1c(NC(=O)Nc2cccc([N+](=O)[O-])c2)c(=O)n(-c2ccccc2)n1C,inactive
16,CN1CCC2(CC1)CCN(S(=O)(=O)c1ccccc1)CC2,inactive
17,CCc1nnc(NC(=O)c2c(O)c3c([nH]c2=O)CCCC3)s1,inactive
18,CC1(C)C(C=C(Cl)Cl)C1C(=O)NC(O)C(=O)c1ccccc1 (centres undefined),inactive
19,CCOC(=O)CSc1nc(C)cc2c1C(=O)OC2,inactive
20,COc1ccc(N(C(=O)c2cccnc2)S(=O)(=O)c2ccc(OC)c(OC)c2)cc1,inactive
21,CCNC(=O)CC1C(=O)N(c2ccc(OC)cc2)C(=O)N1CCOC (centres undefined),inactive
22,O=C1CCC/C=C/C[C@@H](CC(=O)N(CCO)Cc2ccccc2)C(=O)NC[C@H](c2ccccc2)O1,inactive

row,SMILES,Potency
1,NC(=O)c1ccsc1NC(=O)COC(=O)COc1ccc(C=O)cc1,inactive
2,O=C(CC(c1cccs1)N1Cc2ccccc2C1=O)Nc1ccc(F)cc1F (centres undefined),16.4 µM (active)
3,COc1ccc(OC)c(S(=O)(=O)N(C)CC(=O)N2CCN(c3ccccc3)CC2)c1,inactive
4,COc1ccc(CCNC(=O)C(=O)NCC2CCNCC2)cc1OC,inactive
5,CC(OC(=O)c1ccc2ccccc2n1)C(=O)c1ccccc1 (centres undefined),inactive
6,CN(Cc1ccc(F)cc1Cl)S(=O)(=O)c1cccs1,inactive
7,COc1ccc(OC)c(C(C)NC(=S)Nc2ccc(S(=O)(=O)Nc3ncccn3)cc2)c1 (centres undefined),inactive
8,COc1cc(C(=O)NNC(=O)CN2C(=O)NC3(CCCC3)C2=O)cc(OC)c1OC,inactive
9,COc1ccc(NC(=S)NCCNC(C)=O)cc1,inactive
10,CC(C)CC(=O)Nc1cc(C(F)(F)F)ccc1N1CCOCC1,inactive
11,CN(CC(=O)NCc1ccc(Cl)cc1)S(=O)(=O)c1cccs1,inactive
12,Cc1cccc(NC(=O)CSc2nc3c(c(=O)[nH]2)CCC3)c1C,inactive
13,COCCNc1ncnc2c1nc1n2CCCC1,inactive
14,O=C(Nc1ccccc1C(=O)O)c1ccc(N2C(=O)C3CC=CCC3C2=O)cc1 (centres undefined),inactive
15,Cc1ccc(C(=O)N/C(=C\c2ccco2)C(=O)N2CCSCC2)cc1C,inactive
16,CCc1cccc2c3c([nH]c12)C(CC)(CC(=O)O)OCC3 (centres undefined),inactive
17,NC(=O)C1CCN(C(=O)c2ccc(F)c(S(=O)(=O)N3CCOCC3)c2)CC1,inactive
18,CO[C@]1(NC(=O)CSC(F)F)C(=O)N2C(C(=O)O)=C(CSc3nnnn3CCO)CO[C@H]21,inactive
19,CC(C)n1c(C(O)c2ccccc2)nc2ccccc21 (centres undefined),inactive
20,COc1ccc(OC(C)C(=O)Nc2cccnc2)cc1 (centres undefined),inactive
